High-throughput results: PubChem BioAssay, several laboratories
CYP2C9 activ – human CYP2C9 activators, primary screen, biochemical, luminescence; Cytochrome P450 2C9 (Homo sapiens), P11712; recombinant CYP2C9, luciferin-H conversion; hits give high values; factor 1 = untreated enzyme, 0 = blocked; activation factor at 5 µM; 96,000 tested, 1.4% active; AID 1024, 2008;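 active = activation factor of 2 or more for CYP2C9 at a 5 µM dose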
CYP2C9 inh – blockers of cytochrome P450 2C9 activity – biochemical, luminescence, ADME assay, primary screen. P11712. CYP2C9 Supersomes, luciferin-H conversion. inhibition, % at 5 µM. 96,000 tested, 20% active;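 active = blocking of liver enzyme CYP2C9 beyond about 50% at 5 µM, limit read from the data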
E-sel TNF inh – E-selectin induction blockers in HUVEC – imaging, immunofluorescence, high content, primary screen; HUVEC TNFa-induced E-selectin immunofluorescence; inhibition, % at 2 µM; 120,000 tested, 0.71% active; AID 1246, 2008;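 active = inhibition above the batch mean plus 3 SD, and confirmed as a hit on visual image review, cut at about 43% in these data; inconclusive = passes the inhibition cutoff but fails visual image review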
CYP2C19 inhib – blockers of cytochrome P450 2C19 activity – biochemical, luminescence, ADME assay, primary screen | P33261 | CYP2C19 Supersomes, luciferin-H EGE luminescence, 30 min | AID 778, 2007 | 96,000 tested, 21% active | inhibition, % at 5 µM;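 active = CYP2C19 inhibition above a set limit at 5 µM in the primary screen, cut at about 50% in these data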
Target sequence (P33261 whole entry, looked up): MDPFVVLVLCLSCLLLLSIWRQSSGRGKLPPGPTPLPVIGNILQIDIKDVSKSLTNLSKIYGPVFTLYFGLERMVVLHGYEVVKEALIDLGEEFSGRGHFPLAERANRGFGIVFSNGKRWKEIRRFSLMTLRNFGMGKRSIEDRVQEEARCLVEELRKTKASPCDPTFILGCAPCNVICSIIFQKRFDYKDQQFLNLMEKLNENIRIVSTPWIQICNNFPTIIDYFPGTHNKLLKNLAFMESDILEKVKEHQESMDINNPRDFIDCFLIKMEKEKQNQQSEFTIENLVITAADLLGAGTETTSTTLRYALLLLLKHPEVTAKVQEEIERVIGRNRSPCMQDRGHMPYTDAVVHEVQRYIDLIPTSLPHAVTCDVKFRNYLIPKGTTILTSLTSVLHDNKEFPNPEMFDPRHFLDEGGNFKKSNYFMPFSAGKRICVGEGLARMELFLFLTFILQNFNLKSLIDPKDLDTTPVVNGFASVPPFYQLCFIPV
CYP2C19 activ – human CYP2C19 activators, primary screen, biochemical, luminescence. Cytochrome P450 2C19 (Homo sapiens), P33261. recombinant CYP2C19, luciferin-H EGE luminescence; hits give high values; 0 = fully inhibited enzyme, 1 = untreated enzyme. activation factor at 5 µM. 96,000 tested, under 10 active;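 active = activation factor of at least 2 at 5 µM in the primary screen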
F-actin modifier – modifiers of F-actin cytoskeleton organization, primary screen, imaging, HUVEC, phalloidin staining, high-content imaging; HUVEC TNFa F-actin phalloidin imaging; inhibition, % at 2 µM; 91,000 tested, 0.18% active;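 active = inhibition above the batch mean plus 3 SD and confirmed as a hit by visual image inspection, cut at about 30% in these data, passing the limit was not always enough; inconclusive = above the inhibition threshold but rejected on visual inspection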
Large screens that a line does not name were inactive. An excerpt weighted towards active compounds, which were near 22% of everything screened.

O=C(C1=C(O)C(=O)N(c2ncccn2)C1c1cccc(Cl)c1)c1ccco1 (stereo not given)	none
O=C(CC(SCCO)c1ccc2c(c1)OCO2)c1cccs1 (stereo not given)	CYP2C9 inh 95, CYP2C19 inhib 100
CCOC(=O)N1CCC2(CC1)C(C(=O)C13CC4CC(CC(C4)C1)C3)C2(C#N)C#N (stereo not given)	CYP2C9 inh 52, CYP2C19 inhib 67 (no result: E-sel TNF inh)
O=C(c1cccc(N2CCCC2=O)c1)N1CCN(c2ccccc2)CC1	none (no result: CYP2C9 activ, CYP2C9 inh, CYP2C19 inhib, CYP2C19 activ)
Cc1cc(C(=O)Nc2ccc(C(=O)O)cc2)c(-c2ccccc2)o1	none
CC1CCCC(n2c(=S)[nH]c3ccccc3c2=O)C1C (stereo not given)	CYP2C19 inhib 54 (no result: E-sel TNF inh)
O=C1CC(c2ccccc2)n2ncnc2N1 (stereo not given)	none
O=C(Cn1nnc(-c2ccncc2)n1)N(C1CCCCC1)C1CCCCC1	CYP2C9 inh 87, CYP2C19 inhib 87 (no result: E-sel TNF inh)
C=CCSc1nc2sc3c(c2c(=O)n1CC)CCc1ccccc1-3	none (no result: E-sel TNF inh)
CC(=O)Nc1ccc(NC(=O)COC(=O)Cc2c[nH]c3ccccc23)cc1	none (no result: CYP2C9 activ, CYP2C9 inh, CYP2C19 inhib, CYP2C19 activ, F-actin modifier)
Cc1ccc(C(C(=O)NC2CCCC2)N(Cc2cccs2)C(=O)CNC(=O)c2cccs2)o1 (stereo not given)	none
O=[N+]([O-])c1ccc2c(c1)C(N1CCOCC1)/C(=C/COc1ccc(F)cc1)O2 (stereo not given)	CYP2C9 inh 54.0, CYP2C19 inhib 84.1
Cc1ccc(S(=O)(=O)N2CCCN(S(=O)(=O)c3ccc4c(c3)OCCO4)CC2)cc1	CYP2C9 activ 2.7
CCOC(=O)c1nnn(-c2nonc2N)c1CN(CC)CC	none
Cn1nc(-c2ccccc2)c(C(=O)Nc2ccc(Cl)cc2)c1Cl	CYP2C19 inhib 63.1
Cn1cnnc1SCC(=O)N1CCC(Cc2ccccc2)CC1	CYP2C19 inhib 77
CCCc1ncc(C(=O)c2ccc(OC)cc2)n1C	none
CCC(C)(C)n1nnnc1C(c1cccnc1)N1CCCc2ccccc21 (stereo not given)	none
Cc1ccc(C)c(C(=O)CSc2nnnn2-c2cccnc2)c1	none (no result: E-sel TNF inh)
Cc1ccc2cc(CN(C(=O)C3CCCO3)C3CCCCC3)c(=O)[nH]c2c1 (stereo not given)	none
O=C(NCCc1ccccc1)C1CC(c2ccccc2O)=NO1 (stereo not given)	CYP2C19 inhib 87
Cc1ccc(F)cc1NC(=O)C1CCCN(c2ncccn2)C1 (stereo not given)	CYP2C9 inh 94, CYP2C19 inhib 94
C/C(=N\NC(=O)c1cccc(Br)c1)c1cccc(NC(=O)c2ccc(C)o2)c1	none
Cc1ccc(SCC(=O)NCCCN2CCOCC2)cc1	none
Cc1ccc(/C(C#N)=C\c2cn(C)c3ccccc23)cc1	CYP2C9 inh 92, CYP2C19 inhib 80
COc1cc(-c2nnc(CSc3nc4ccccc4s3)o2)cc(OC)c1OC	CYP2C9 inh 65, CYP2C19 inhib 53
O=C(CN(C1CCCCC1)S(=O)(=O)c1ccc(Cl)cc1)NCc1ccncc1	CYP2C9 inh 82, CYP2C19 inhib 94 (no result: E-sel TNF inh)
N#Cc1c(NC(=O)CSc2ncn[nH]2)sc2c1CCCC2	CYP2C9 inh 79 (no result: E-sel TNF inh)
CCOc1ccccc1OCCCC(=O)NC1=NCCS1	none (no result: E-sel TNF inh)
Cc1ccc(OCc2nnc(SCC(=O)c3ccccc3)n2Cc2ccco2)cc1	CYP2C9 inh 95, CYP2C19 inhib 97 (no result: E-sel TNF inh)
Clc1ccc(OCc2nn3c(-c4ccncc4)nnc3s2)cc1	CYP2C9 inh 69, CYP2C19 inhib 92
CCOc1ccc(CN(C)CCc2ccccn2)cc1	none (no result: CYP2C9 activ, CYP2C9 inh, CYP2C19 inhib, CYP2C19 activ, F-actin modifier)
Cc1ccccc1CS(=O)(=O)CCC(=O)NCCCN1CCN(c2ccccc2F)CC1	none (no result: E-sel TNF inh)
COc1ccc(NC(=O)C2CCCN(S(=O)(=O)c3cccnc3)C2)c(OC)c1 (stereo not given)	CYP2C19 inhib 59.4
CCCCN1C(=O)NC(NC(=O)c2ccco2)(C(F)(F)F)C1=O (stereo not given)	none
COc1ccc2c(c1)c(=O)oc1cc(OCC(=O)N3CCC(C)CC3)ccc12	CYP2C19 inhib 99
COc1cc(NS(=O)(=O)c2cc(C)ccc2OC)c(OC)cc1Cl	CYP2C19 inhib 67
CC(C)NC(=O)Nc1cccs1	none (no result: CYP2C9 activ, CYP2C9 inh, CYP2C19 inhib, CYP2C19 activ)
COc1ccc(C2CC(c3cccc(Cl)c3)n3nc(N)nc3N2)cc1 (stereo not given)	none (no result: F-actin modifier)
Cn1c(C(O)c2ccc(Cl)cc2)nc(Cl)c1Cl (stereo not given)	CYP2C19 inhib 91
CC(C)NC(=O)/C=C/C(=O)O	none (no result: CYP2C9 activ, CYP2C9 inh, CYP2C19 inhib, CYP2C19 activ, F-actin modifier)
O=C(CCCOc1ccccc1)Nc1ccc(S(=O)(=O)N2CCOCC2)cc1	CYP2C9 inh 70, CYP2C19 inhib 55 (no result: E-sel TNF inh)
Cc1c(C(=O)Nc2nccs2)sc2nc(-c3cccs3)cc(C(F)(F)F)c12	none
O=C(CSc1nc2ccccc2[nH]1)c1c[nH]c2ccccc12	none (no result: CYP2C9 activ, CYP2C9 inh, CYP2C19 inhib, CYP2C19 activ, F-actin modifier)
Cn1c(-c2ccc(F)cc2)cnc1NCc1cccc(F)c1	CYP2C19 inhib 53
CCS(=O)(=O)N1CCCC(C(=O)NCc2cccc(OC)c2)C1 (stereo not given)	E-sel TNF inh 53.1
Cc1nnsc1NC(=O)OCc1ccc(Cl)cc1Cl	CYP2C19 inhib 71
COc1cc(SC)ccc1C(=O)NCc1ccc(C)cc1	CYP2C19 inhib 91
CCc1ccc(NC(=O)C(=O)N/N=C(\C)CC(=O)Nc2ccccn2)cc1	none (no result: CYP2C9 activ, CYP2C9 inh, CYP2C19 inhib, CYP2C19 activ, F-actin modifier)
Cc1ccc(-c2csc(NC(=O)C3CC=CCC3C(=O)O)c2C(=O)OC(C)C)cc1 (stereo not given)	none
COc1ccc(S(=O)(=O)Cc2ccc(C(=O)N3CCN(c4cc(Cl)ccc4C)CC3)o2)cc1	CYP2C9 inh 84.8, CYP2C19 inhib 61.2 (no result: E-sel TNF inh)
CNS(=O)(=O)c1cccc(C(=O)OCC(=O)N(Cc2ccccc2)C(C)(C)C)c1	none (no result: CYP2C9 activ, CYP2C9 inh, CYP2C19 inhib, CYP2C19 activ, F-actin modifier)
CC(=O)c1c(C(C)=O)c(C)n(Cc2ccc(Cl)cc2)c1C	CYP2C19 inhib 86
